Assay results reported in PubChem BioAssay (NCATS).
Several values for one entry are separate records, joined by “and”; a condition that tells them apart may be missing. Identical values can stand only once. Inconclusive results are not listed. Activity calls are given as the source filed them. Unless noted, the call rests on the fitted dose curve.

What was measured:
[1] = target: Bile acid receptor (Homo sapiens) (UniProt Q96RI1); test: qHTS assay for small molecule agonists of farnesoid X receptor signaling (AID 588527); conditions: HEK293T FXR-UAS-bla, beta-lactamase ratio, 16 h; activation: stronger effect = higher value;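 further: series mostly up to about 77 µM; 0% = vehicle basal and 100% = reference agonist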
Sequence of Bile acid receptor (Homo sapiens) (Q96RI1 whole entry, looked up): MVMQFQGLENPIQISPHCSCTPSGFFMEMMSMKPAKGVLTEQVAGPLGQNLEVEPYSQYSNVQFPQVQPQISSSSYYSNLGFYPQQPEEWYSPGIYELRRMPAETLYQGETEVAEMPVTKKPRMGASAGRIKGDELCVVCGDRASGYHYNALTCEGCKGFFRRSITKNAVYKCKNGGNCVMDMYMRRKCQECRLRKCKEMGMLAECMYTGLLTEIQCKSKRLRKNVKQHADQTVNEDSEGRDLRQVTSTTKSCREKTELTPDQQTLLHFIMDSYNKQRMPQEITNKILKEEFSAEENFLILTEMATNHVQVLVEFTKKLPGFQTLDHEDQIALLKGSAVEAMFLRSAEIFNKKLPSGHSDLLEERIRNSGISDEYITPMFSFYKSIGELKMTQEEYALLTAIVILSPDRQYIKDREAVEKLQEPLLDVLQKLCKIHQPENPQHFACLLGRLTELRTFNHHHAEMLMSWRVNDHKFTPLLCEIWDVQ
In short: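 Agonist-mode beta-lactamase reporter in GeneBLAzer FXR-UAS-bla HEK293T cells, titration up to 92 uM, 16 h exposure at 37 C, CCF4 fluorescence. Response scaled to DMSO (0%) and 100 uM chenodeoxycholic acid (100%), then Hill-fitted for EC50 and efficacy.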

[2] = target: Peroxisome proliferator-activated receptor delta (Homo sapiens) (UniProt Q03181); test: qHTS assay for small molecule agonists of peroxisome proliferator-activated receptor delta signaling (AID 588534);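 further: 0% = DMSO basal wells and 100% = positive control agonist at 10 µM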
Sequence of Peroxisome proliferator-activated receptor delta (Homo sapiens) (Q03181 whole entry, looked up): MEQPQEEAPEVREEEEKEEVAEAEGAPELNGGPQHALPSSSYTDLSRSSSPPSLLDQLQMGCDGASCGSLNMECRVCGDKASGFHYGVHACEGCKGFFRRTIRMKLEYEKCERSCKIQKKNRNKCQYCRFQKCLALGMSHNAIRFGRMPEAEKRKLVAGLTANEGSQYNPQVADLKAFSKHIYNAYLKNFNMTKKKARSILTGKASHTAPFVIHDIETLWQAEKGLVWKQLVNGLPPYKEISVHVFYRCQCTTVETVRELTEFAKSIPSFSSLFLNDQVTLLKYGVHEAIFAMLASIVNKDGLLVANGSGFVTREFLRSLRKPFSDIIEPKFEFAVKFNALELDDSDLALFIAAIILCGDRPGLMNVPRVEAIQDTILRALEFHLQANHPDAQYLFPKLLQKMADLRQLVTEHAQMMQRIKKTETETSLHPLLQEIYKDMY
In short: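 Titration series tested in agonist mode on beta-lactamase reporter cells; 18 hrs at 37 C after a 5 hr pre-incubation. Readout: CCF4 fluorescence, 2 hrs RT. Hill equation gives EC50 and maximal response.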

[3] = target: Peroxisome proliferator-activated receptor gamma (Homo sapiens) (UniProt P37231); test: qHTS assay for small molecule agonists of peroxisome proliferator-activated receptor gamma signaling (AID 588536; active means well fitted curve in the direction sought with a large enough effect in the signal ratio, with a control signal flat, not every such curve was filed as active; the % refers to the signal ratio;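 further: 0% = DMSO basal wells and 100% = rosiglitazone at 2 µM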)
Sequence of Peroxisome proliferator-activated receptor gamma (Homo sapiens) (P37231 whole entry, looked up): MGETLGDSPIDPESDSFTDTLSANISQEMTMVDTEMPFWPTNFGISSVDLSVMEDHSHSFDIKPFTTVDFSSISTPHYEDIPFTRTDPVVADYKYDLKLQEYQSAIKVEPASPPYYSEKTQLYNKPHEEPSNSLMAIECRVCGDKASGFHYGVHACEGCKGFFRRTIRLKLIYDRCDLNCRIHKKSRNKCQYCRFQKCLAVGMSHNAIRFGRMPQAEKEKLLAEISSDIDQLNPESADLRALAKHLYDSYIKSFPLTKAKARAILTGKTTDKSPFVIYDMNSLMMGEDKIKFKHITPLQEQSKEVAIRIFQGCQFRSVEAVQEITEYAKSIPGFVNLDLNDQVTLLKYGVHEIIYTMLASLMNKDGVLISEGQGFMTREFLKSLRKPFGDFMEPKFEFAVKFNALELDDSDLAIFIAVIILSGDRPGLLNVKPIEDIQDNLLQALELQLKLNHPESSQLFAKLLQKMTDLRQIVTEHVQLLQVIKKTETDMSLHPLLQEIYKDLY
In short: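 This is an agonist-mode beta-lactamase reporter assay in HEK293 PPAR-gamma-UAS-bla cells with 1% charcoal/dextran FBS. Compound titrations ran 16 h at 37 C before CCF4 detection. EC50 and efficacy are Hill fits scaled to 2 uM rosiglitazone (100%) and DMSO basal.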

[4] = target: Vitamin D3 receptor (Homo sapiens) (UniProt P11473); test: qHTS assay for small molecule agonists of vitamin D receptor signaling (AID 588543);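 further: 0% = DMSO basal and 100% = reference agonist control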
Sequence of Vitamin D3 receptor (Homo sapiens) (P11473 whole entry, looked up): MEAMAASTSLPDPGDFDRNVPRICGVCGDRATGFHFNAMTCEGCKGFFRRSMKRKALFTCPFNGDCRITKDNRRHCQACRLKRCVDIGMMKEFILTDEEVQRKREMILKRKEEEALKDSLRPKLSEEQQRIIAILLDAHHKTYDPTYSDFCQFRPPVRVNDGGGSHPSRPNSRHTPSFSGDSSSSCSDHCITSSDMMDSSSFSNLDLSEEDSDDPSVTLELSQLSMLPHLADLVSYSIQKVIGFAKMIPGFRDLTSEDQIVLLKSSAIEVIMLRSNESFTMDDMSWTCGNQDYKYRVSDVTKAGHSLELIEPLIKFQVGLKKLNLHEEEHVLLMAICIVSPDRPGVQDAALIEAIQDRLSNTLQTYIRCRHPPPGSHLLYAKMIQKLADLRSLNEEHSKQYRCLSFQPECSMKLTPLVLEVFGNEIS
In short: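 VDR-UAS-bla HEK293T cells, 2000/well, 2% charcoal-stripped FBS; compound titration 16 h at 37 C; CCF4 beta-lactamase ratio read. Normalized to 50 nM 1-alpha,25-dihydroxyvitamin D3 (100%) and DMSO; Hill fit gives EC50, efficacy.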

[5] = qHTS assay for small molecule activators of the p53 signaling pathway (AID 651743; active means well fitted activation curve with a large enough effect in the signal ratio, not every such curve was filed as active; the % refers to the signal ratio; further: potency means the concentration at half of the fitted maximal effect); conditions: HCT-116 p53RE-bla, beta-lactamase FRET ratio, 16 h; activation: stronger effect = higher value
In short: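 Here HCT-116 cells with an integrated p53-responsive beta-lactamase gene were incubated with compounds (16 hours, 37 C) after a 5-hour plating period; beta-lactamase activity was detected as fluorescence intensity via B/G FRET substrate.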

[6] = qHTS assay for small molecule activators of the nuclear factor-kappa B (NF-kB) signaling pathway (AID 651749; active means well fitted activation curve with a large enough effect in the signal ratio; the % refers to the signal ratio; further: series mostly up to about 77 µM; % of control where 0% means no effect); conditions: NF-kB-bla ME-180 cells, beta-lactamase FRET ratio, 16 h; activation: stronger effect = higher value
In short: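 Beta-lactamase reporter expression, controlled by NF-kB response elements in ME-180 cells, was quantified fluorometrically via FRET disruption; cells at 2,000/well had been incubated with 23 nL test compound for 16 hr.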

[7] = qHTS assay for environmental chemicals that activate the Aryl hydrocarbon Receptor (AhR) signaling pathway (AID 651777; active means well fitted curve in the direction sought with a large enough effect; an effect the other way counts as inactive or inconclusive; further: nearly all actives have a fitted effect of over 15% in size; further: potency means the concentration at half of the fitted maximal effect; on activation: % of control where 0% means no effect); conditions: 1A2-DRE human hepatoma cells, luciferase, 24 h; activation: stronger effect = higher value
In short: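 Concentration–response screening used 1,200 1A2-DRE cells per well, 24 hr compound exposure (37 C, 5% CO2), and One-Glo luminescence as the AhR-driven CYP1A2 reporter signal.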

[8] = target: Peroxisome proliferator-activated receptor alpha (Homo sapiens) (UniProt Q07869); test: qHTS assay for small molecule agonists of the peroxisome proliferator-activated receptor alpha (PPARalpha) signaling pathway (AID 651778; active means well fitted curve in the direction sought with a large enough effect; an effect the other way counts as inactive or inconclusive; further: % of control where 0% means no effect); conditions: PathHunter PPARalpha complementation, chemiluminescence, 6 h; max response: stronger effect = higher value
Sequence of Peroxisome proliferator-activated receptor alpha (Homo sapiens) (Q07869 whole entry, looked up): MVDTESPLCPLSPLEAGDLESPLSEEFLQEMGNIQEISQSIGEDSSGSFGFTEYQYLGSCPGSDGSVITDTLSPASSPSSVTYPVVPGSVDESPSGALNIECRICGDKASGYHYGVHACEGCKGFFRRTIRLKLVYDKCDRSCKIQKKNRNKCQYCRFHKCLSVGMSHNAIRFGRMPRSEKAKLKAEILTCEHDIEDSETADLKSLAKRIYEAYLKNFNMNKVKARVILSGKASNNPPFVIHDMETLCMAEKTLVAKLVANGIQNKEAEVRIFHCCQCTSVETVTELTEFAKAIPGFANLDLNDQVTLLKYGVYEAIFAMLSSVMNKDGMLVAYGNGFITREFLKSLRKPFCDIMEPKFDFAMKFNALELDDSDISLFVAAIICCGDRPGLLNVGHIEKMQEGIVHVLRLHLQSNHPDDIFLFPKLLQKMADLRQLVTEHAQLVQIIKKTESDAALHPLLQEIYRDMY
In short: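 Cells plated at 2,000/well and held overnight at 37 C, 5% CO2, then compound added by pin tool for 6 hr; after PathHunter detection reagent and 60 min at room temperature, chemiluminescence from enzyme complementation was read.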

[9] = qHTS assay for cell viability of HEK293 cells (AID 743288; active means well fitted curve in the direction sought with a large enough effect; an effect the other way counts as inactive or inconclusive; further: nearly all actives have a fitted effect of over 50% in size; further: potency means the concentration at half of the fitted maximal effect; on max response: on the % scale 0 is the no-effect control and ±100 the full control effect); conditions: ATP luminescence (CellTiter-Glo), 18 h; max response: stronger effect = lower value
In short: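 Steps: plate 2,000 parental HEK293 cells per well; incubate ≥5 h, 37 C; add compounds in DMSO; incubate 18 h, 37 C; add CellTiter-Glo; wait 30 min at room temperature; read luminescence.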

[10] = target: Cytochrome P450 3A4 (Homo sapiens) (UniProt P08684); test: qHTS Assay for Activators of Cytochrome P450 3A4 (AID 885; active means well fitted curve in the direction sought with a large enough effect; an effect the other way counts as inactive or inconclusive; further: nearly all actives have a fitted effect of over 65% in size)
Sequence of Cytochrome P450 3A4 (Homo sapiens) (P08684 whole entry, looked up): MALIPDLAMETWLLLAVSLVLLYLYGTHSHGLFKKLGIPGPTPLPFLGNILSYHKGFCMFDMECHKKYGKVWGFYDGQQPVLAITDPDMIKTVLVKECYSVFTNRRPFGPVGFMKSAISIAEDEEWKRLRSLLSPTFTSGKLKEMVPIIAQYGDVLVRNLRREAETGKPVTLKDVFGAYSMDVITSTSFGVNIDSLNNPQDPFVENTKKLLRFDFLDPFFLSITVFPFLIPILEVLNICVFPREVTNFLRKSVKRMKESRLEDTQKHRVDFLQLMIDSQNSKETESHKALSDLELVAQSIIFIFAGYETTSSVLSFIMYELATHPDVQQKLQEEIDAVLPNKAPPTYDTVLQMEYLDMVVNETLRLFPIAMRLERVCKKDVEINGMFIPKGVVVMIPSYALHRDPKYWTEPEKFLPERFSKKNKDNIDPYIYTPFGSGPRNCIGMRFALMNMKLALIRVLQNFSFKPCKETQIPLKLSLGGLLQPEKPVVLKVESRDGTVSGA
In short: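 Luminescent readout of luciferin formed from 25 uM Luciferin-PPXE (KM level) by 20 nM CYP3A4 in 200 mM KPO4, with 60 min NADPH-driven reaction at room temperature after 10 min compound exposure. Ketoconazole (57 uM) defined 100% inhibition.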

[11] = qHTS assay for small molecule agonists of the antioxidant response element (ARE) signaling pathway (AID 651741; active means well fitted activation curve with a large enough effect in the signal ratio; the % refers to the signal ratio; further: potency means the concentration at half of the fitted maximal effect; on activation: % of control where 0% means no effect)
In short: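 Beta-lactamase reporter expression driven by the antioxidant response element in HepG2 cells was detected by fluorescence with LiveBLAzer B/G FRET substrate (2 h, room temperature) following 16 h compound treatment at 37 C.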

[12] = target: Thyroid hormone receptor beta (Homo sapiens) (UniProt P10828); test: qHTS assay for small molecule agonists of thyroid hormone receptor beta signaling (AID 588545);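 further: 0% = DMSO only and 100% = 10 nM T3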
Sequence of Thyroid hormone receptor beta (Homo sapiens) (P10828 whole entry, looked up): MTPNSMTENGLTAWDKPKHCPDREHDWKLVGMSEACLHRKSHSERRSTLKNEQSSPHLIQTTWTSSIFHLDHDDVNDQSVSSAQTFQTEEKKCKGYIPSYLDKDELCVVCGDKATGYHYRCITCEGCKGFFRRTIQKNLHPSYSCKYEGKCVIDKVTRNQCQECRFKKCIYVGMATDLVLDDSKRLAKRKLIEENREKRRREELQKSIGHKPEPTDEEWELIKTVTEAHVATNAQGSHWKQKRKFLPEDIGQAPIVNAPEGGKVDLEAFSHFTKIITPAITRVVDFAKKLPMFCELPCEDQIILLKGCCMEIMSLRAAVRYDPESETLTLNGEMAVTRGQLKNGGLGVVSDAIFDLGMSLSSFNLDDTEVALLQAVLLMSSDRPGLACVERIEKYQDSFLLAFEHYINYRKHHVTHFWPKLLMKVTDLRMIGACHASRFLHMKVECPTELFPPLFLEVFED
In short: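 TR-UAS-bla-GripTite HEK 293 cells in medium with 2% charcoal/dextran FBS, 0.1 mM NEAA and 1 mM sodium pyruvate were treated with titrated compounds for 18 hrs at 37 C. Beta-lactamase reporter was read with CCF4 dye (ex 405, em 460/530 nm); EC50 from Hill fits.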

[13] = qHTS assay for small molecule antagonists of retinoid X receptor alpha signaling (AID 588546; active means well fitted inhibition curve with a large enough effect in the signal ratio, with a control signal flat, not every such curve was filed as active; the % refers to the signal ratio; further: potency means the concentration at half of the fitted maximal effect;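 on max response: cells stimulated with 9-cis-retinoic acid as agonist; on the % scale 0 is the no-effect control and ±100 the full control effect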); conditions: HEK293T RXRa-UAS-bla, beta-lactamase ratio, antagonist mode; measured here: W530 green channel, cytotoxicity proxy
In short: (§1)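 Beta-lactamase reporter inhibition, read as CCF4 fluorescence ratio (ex 405, em 460/530 nm) after 2 h at RT. HEK293T UAS-bla cells, 2500/well, were stimulated with 9-cis-RA at 500 or 100 nM final alongside test compound for 18 h at 37 C.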

[14] = target: Retinoic acid receptor RXR-alpha (Homo sapiens) (UniProt P19793); test: as above; conditions: HEK293T RXRa-UAS-bla, beta-lactamase ratio, antagonist mode
Sequence of Retinoic acid receptor RXR-alpha (Homo sapiens) (P19793 whole entry, looked up): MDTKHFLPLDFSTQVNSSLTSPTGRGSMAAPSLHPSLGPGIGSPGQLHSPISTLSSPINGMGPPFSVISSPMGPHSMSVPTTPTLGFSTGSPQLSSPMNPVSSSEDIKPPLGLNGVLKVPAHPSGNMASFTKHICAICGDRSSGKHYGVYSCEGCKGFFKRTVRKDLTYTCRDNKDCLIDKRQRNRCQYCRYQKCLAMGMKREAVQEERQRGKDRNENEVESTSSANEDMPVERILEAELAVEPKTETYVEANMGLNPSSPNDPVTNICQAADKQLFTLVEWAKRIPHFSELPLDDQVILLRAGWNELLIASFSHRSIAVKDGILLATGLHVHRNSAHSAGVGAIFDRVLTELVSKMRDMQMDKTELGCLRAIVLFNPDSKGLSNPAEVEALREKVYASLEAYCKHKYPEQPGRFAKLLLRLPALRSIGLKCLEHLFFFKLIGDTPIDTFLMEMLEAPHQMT
In short: as §1

[15] = qHTS assay for small molecule agonists of the antioxidant response element (ARE) signaling pathway measured by Nrf2-dependant transcriptional activity (AID 720636; active means well fitted curve in the direction sought with a large enough effect in the repeat runs; an effect the other way counts as inactive or inconclusive; further: % of control where 0% means no effect)
In short: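 Attachment 6 hr at 37 C, then compound versus DMSO vehicle for 16 hr in ARE-luc HepG2 cells (1% dialyzed FBS); luminescence recorded 30 min after ONE-Glo addition at room temperature.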

[16] = qHTS assay for cell viability of the p53RE-bla HCT-116 cell line (AID 743292; active means well fitted curve in the direction sought with a large enough effect; an effect the other way counts as inactive or inconclusive; further: potency means the concentration at half of the fitted maximal effect; nearly all actives have a fitted effect of over 55% in size)
In short: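 Compound-exposed HCT-116 (p53RE-bla) cells, 4,000 per well, were kept 16 h at 37 C following a 5 h preincubation. Cell number was estimated from total ATP by CellTiter-Glo luminescence read after 30 min at room temperature.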

[17] = target: Nuclear receptor subfamily 1 group I member 2 (Rattus norvegicus) (UniProt Q9R1A7); test: qHTS assay for small molecule activators of the rat pregnane X receptor (rPXR) signaling pathway (AID 651751; call rule not given here; further: 0% is about no effect); conditions: rPXR reporter cells, luciferase (One-Glo), 24 h
[18] = MultiTox-Fluor Cytotoxicity Assay - LYMP1-001 - Live Cells (AID 947; active means well fitted curve in the direction sought with a large enough effect; an effect the other way counts as inactive or inconclusive;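 further: 0% = DMSO only and full inhibition = tetraoctylammonium bromide control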)
[19] = qHTS assay for small molecule agonists of retinoid X receptor alpha signaling (AID 588544); conditions: HEK293T RXRa-UAS-bla, beta-lactamase reporter, 18 h; 530 nm emission;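 on activation: 0% = DMSO basal wells and 100% = reference agonist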
[20] = target: Thyroid hormone receptor beta (Homo sapiens) (UniProt P10828); test: qHTS assay for small molecule antagonists of thyroid hormone receptor beta signaling (AID 588547; active means well fitted inhibition curve with a large enough effect in the signal ratio, with a control signal flat, not every such curve was filed as active; the % refers to the signal ratio;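 further: cells stimulated with 0.4 nM T3 agonist during compound exposure; series mostly up to about 77 µM; on the % scale 0 is the no-effect control and ±100 the full control effect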); conditions: TR-UAS-bla HEK293, beta-lactamase ratio, antagonist mode, 18 h
In short: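 TR-UAS-bla GripTite HEK293 cells in 2% charcoal/dextran FBS medium were preincubated 4 h at 37 C, given compound (0.59 nM to 92 uM) plus 0.4 nM T3 (final) for 18 h, then CCF4 for 2 h at RT; Hill fit gave IC50.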

[21] = target: Nuclear receptor ROR-gamma (Homo sapiens) (UniProt P51449); test: qHTS assay for small molecule antagonists of the retinoid-related orphan receptor gamma (ROR-gamma) signaling pathway (AID 651802; active means well fitted curve in the direction sought with a large enough effect; an effect the other way counts as inactive or inconclusive;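 further: CHO cells with doxycycline-induced ROR-gamma expression; luciferase reporter luminescence driven by ROR response element; series mostly up to about 92 µM; on the % scale 0 is the no-effect control and ±100 the full control effect; nearly all actives have a fitted effect of over 60% in size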)
In short: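 Luciferase read-out: ONE-Glo luminescence after 30 min at room temperature, following 16hr doxycycline induction at 37C, 5% CO2 of CHO cells with TET-inducible ROR and RORE-LUC reporter; decreased luminescence = reduced reporter activity.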

[22] = qHTS assay for small molecule antagonists of peroxisome proliferator-activated receptor delta signaling (AID 588535; active means well fitted inhibition curve with a large enough effect in the signal ratio, with a control signal flat, not every such curve was filed as active; the % refers to the signal ratio;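 on max response: cells co-treated with a PPAR-delta agonist as stimulator during compound exposure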); conditions: HEK293T PPARd-UAS-bla, beta-lactamase FRET ratio, 18 h; 460 nm channel
In short: (§2)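 Compounds tested in titration on PPAR-delta-UAS-bla HEK293T cells grown in charcoal/dextran-stripped serum (2%); beta-lactamase activity read via CCF4 emission at 460 and 530 nm.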

[23] = target: Peroxisome proliferator-activated receptor delta (Homo sapiens) (UniProt Q03181); test: as above
In short: as §2

[24] = target: Retinoic acid receptor RXR-alpha (Homo sapiens) (UniProt P19793); test: qHTS assay for small molecule agonists of retinoid X receptor alpha signaling (AID 588544);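 on activation: 0% = DMSO basal wells and 100% = reference agonist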
[25] = target: Voltage-gated inwardly rectifying potassium channel KCNH2 (Homo sapiens) (UniProt Q12809); test: qHTS Assay for Small Molecule Inhibitors of the Human hERG Channel Activity (AID 588834; active means well fitted curve in the direction sought with a large enough effect; an effect the other way counts as inactive or inconclusive;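 further: top concentration of the series differs between compounds; on the % scale 0 is the no-effect control and ±100 the full control effect; lower thallium flux fluorescence means stronger hERG block; nearly all actives have a fitted effect of over 50% in size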)
Sequence of Voltage-gated inwardly rectifying potassium channel KCNH2 (Homo sapiens) (Q12809 whole entry, looked up): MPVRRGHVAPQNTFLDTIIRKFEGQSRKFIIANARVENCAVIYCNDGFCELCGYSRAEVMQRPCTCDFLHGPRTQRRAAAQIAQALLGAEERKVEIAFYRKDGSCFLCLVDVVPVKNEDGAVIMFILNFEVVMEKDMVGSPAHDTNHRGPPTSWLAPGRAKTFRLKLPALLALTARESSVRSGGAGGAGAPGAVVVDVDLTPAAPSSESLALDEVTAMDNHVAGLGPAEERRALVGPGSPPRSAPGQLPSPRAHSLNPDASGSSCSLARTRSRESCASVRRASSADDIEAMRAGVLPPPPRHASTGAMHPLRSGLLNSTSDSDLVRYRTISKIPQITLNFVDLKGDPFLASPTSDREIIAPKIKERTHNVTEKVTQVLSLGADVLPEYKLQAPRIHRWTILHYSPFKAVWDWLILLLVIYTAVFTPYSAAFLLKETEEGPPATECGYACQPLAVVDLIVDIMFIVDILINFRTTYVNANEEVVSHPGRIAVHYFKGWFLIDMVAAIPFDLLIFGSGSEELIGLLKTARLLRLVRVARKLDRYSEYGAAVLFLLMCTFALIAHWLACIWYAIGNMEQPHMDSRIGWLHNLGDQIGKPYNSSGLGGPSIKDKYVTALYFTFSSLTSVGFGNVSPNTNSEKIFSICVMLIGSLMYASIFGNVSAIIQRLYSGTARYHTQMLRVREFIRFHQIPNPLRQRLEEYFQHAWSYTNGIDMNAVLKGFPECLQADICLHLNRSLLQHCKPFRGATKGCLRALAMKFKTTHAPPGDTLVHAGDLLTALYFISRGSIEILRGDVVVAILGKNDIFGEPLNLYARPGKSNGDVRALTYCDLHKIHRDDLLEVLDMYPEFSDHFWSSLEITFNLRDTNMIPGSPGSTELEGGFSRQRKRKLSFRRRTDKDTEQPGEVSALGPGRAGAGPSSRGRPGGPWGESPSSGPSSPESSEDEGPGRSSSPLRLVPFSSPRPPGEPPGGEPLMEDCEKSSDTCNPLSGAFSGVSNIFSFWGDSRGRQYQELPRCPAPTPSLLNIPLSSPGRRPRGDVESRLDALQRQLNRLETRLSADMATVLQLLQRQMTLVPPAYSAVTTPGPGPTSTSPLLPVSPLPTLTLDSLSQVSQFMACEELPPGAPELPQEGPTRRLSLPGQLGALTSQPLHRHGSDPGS
In short: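 Thallium serves as surrogate for K+ influx through BacMam-delivered hERG in U2OS cells. Compounds are added for about 10 minutes after dye loading; stimulation buffer then starts flux, monitored kinetically on FDSS.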

[26] = qHTS assay for small molecule antagonists of the retinoid-related orphan receptor gamma (ROR-gamma) signaling pathway - cell viability counter screen (AID 720652; active means well fitted curve in the direction sought with a large enough effect in the repeat runs; an effect the other way counts as inactive or inconclusive;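 further: CHO reporter cells with doxycycline-induced ROR-gamma expression; series mostly up to about 92 µM; compound exposure lasted 16 hr before ATP read; on the % scale 0 is the no-effect control and ±100 the full control effect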)
In short: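 CHO RORE-LUC/TET-ROR line, 1,000 cells/well, 37 C 5% CO2 5 hr; cpd or DMSO + doxycycline induction, 16 hr. CellTiter-Glo, 30 min RT, luminescence = ATP content.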

## O=C1CCC(=O)O1
[1]
  activation: -2.49% (inactive)
[2]
  outcome: inactive

## O=C(O)c1ccc([N+](=O)[O-])cc1
[1]
  activation: -2.8% (inactive) and 1.45% (inactive)
[2]
  outcome: inactive

## CC(=O)CC(=O)Nc1ccc(C)cc1C
[1]
  activation: 0.192% (inactive)
[2]
  outcome: inactive

## c1ccc2[nH]cnc2c1
[1]
  activation: -1.83% (inactive)
[2]
  outcome: inactive

## COc1cccc2sc(N)nc12
[1]
  activation: -1.11% (inactive)
[2]
  outcome: inactive

## CCCCCCCCCC(=O)OC
[1]
  activation: -0.517% (inactive)
[2]
  outcome: inactive

## CC1=CC(=O)NS(=O)(=O)O1
[1]
  activation: 1.83% (inactive) and 0.839% (inactive)
[2]
  outcome: inactive

## O=c1n(CCO)c(=O)n(CCO)c(=O)n1CCO
[1]
  activation: 0.713% (inactive)
[2]
  outcome: inactive

## CCOC(=O)C(C)Oc1ccc(Oc2nc3ccc(Cl)cc3o2)cc1 (stereo not given)
[1]
  activation: -3.02% (inactive)
[3]
  Potency: inactive

## CCC(=O)C1C(=O)CC(C(=O)O)CC1=O (stereo not given)
[1]
  activation: -1.69% (inactive)
[2]
  outcome: inactive

## Cc1ccc(-c2c(Cl)nc(C#N)n2S(=O)(=O)N(C)C)cc1
[1]
  activation: 4.98% (inactive)
[3]
  Potency: inactive
[4]
  outcome: inactive
[5]
  Potency: 28.2 µM (active)
[6]
  activation: 2.86% (inactive)
[7]
  activation: 12.8% (inactive)
[8]
  max response: 15.7% (inactive)
[9]
  max response: -15.9% (inactive)

## CN(C)c1ccc(Cc2ccc(N(C)C)cc2)cc1
[10]
  Potency: inactive
[1]
  activation: -1.47% (inactive)
[2]
  outcome: inactive
[11]
  Potency: inactive

## Cc1nn(C)c(Oc2ccccc2)c1/C=N/OCc1ccc(C(=O)OC(C)(C)C)cc1
[1]
  activation: 6.71% (inactive)
[11]
  Potency: 0.154 µM (active)

## CCOC(=O)[C@H](C)Oc1ccc(Oc2nc3ccc(Cl)cc3o2)cc1
[1]
  activation: -2.5% (inactive)
[12]
  Potency: inactive

## CN(c1c(Br)cc(Br)cc1Br)c1c([N+](=O)[O-])cc([N+](=O)[O-])cc1C(F)(F)F
[1]
  activation: 1.9% (inactive)
[4]
  outcome: inactive
[13]
  max response: -24%
[14]
  Potency: 8.91 µM (active)
[11]
  Potency: 5.45 µM (active)
[7]
  activation: -7.94% (inactive)
[8]
  max response: -2.57% (inactive)
[15]
  Potency: inactive
[9]
  Potency: 39.8 µM (active)
[16]
  Potency: 7.08 µM (active)
[17]
  max response: -14.1% (inactive)

## Nc1ccccc1O
[1]
  activation: -1.93% (inactive)
[7]
  Potency: 12.6 µM (active)

## COC(=O)C1CCC(C(=O)OC)CC1 (stereo not given)
[1]
  activation: -4.06% (inactive)
[2]
  outcome: inactive

## CN(C)C=O
[18]
  Potency: inactive
[1]
  activation: -2.96% (inactive) and -2.36% (inactive) and -5.04% (inactive)
[19]
  max response: 2.34% and -5.07% and -17.6%

## c1ccc2c(c1)ccc1c3ccccc3ccc21
[1]
  activation: -1.28% (inactive)
[2]
  outcome: inactive
[11]
  Potency: 4.33 µM (active)
[7]
  Potency: 11.2 µM (active)

## CC(C)(C)c1ccc(C(=O)O)cc1
[1]
  activation: -9.49% (inactive)
[2]
  outcome: inactive

## Nc1ccc(Cl)cc1Cl
[10]
  Potency: inactive
[1]
  activation: 0.621% (inactive) and -4.4% (inactive)
[2]
  outcome: inactive

## CCCCC(CC)COC(=O)CCCCC(=O)OCC(CC)CCCC (stereo not given)
[10]
  Potency: inactive
[1]
  activation: -0.368% (inactive) and -0.458% (inactive)
[20]
  activity change % (negative = inhibition): 4.91% (inactive)
[21]
  Potency: inactive

## c1ccccc1
[1]
  activation: -0.124% (inactive) [middle of 4 runs]
[2]
  outcome: inactive
[22]
  max response: -9.22% and -21.5% and 24.9%
[23]
  Potency: inactive
[19]
  max response: -2.6% and -9.93% and -11.1%
[24]
  Potency: inactive
[25]
  Potency: inactive
[26]
  Potency: inactive

## Oc1ccc2ccccc2c1N=Nc1ccccc1
[1]
  activation: 3.78% (inactive)
[7]
  Potency: 14.1 µM (active)

## CCCCC(CC)COP(=O)(OCC(CC)CCCC)OCC(CC)CCCC (stereo not given)
[10]
  Potency: inactive
[1]
  activation: -0.972% (inactive)
[2]
  outcome: inactive
